Laboratory results as given in PubChem BioAssay AID488840 (Broad Institute, 2010).
Among all 1,400 compounds or so, about 45 (3%) were called active.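 The calls were made as follows: active = half-maximal dose of signal decrease from fit no higher than ten times the top valid tested dose; inconclusive = fit invalid, or curve flat with 30 to 70% inhibition; inactive = the rest.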 Not all results are given here. Entries with a potency or affinity are not part of this list.

The molecules below were run against Lysine-specific demethylase 4A (Homo sapiens) (UniProt O75164) (assay: JMJD2A histone demethylase inhibitors, dose response, selectivity assay for GASC-1 inhibitor project, biochemical, DELFIA europium, cherry-picked samples (AID 488840;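 also: europium signal reports the dimethyl H3K9 product detected by antibody so inhibitors lower it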)). Conditions: GST-JMJD2A(1-420) H3K9me3 demethylation; series mostly up to 6 µM.
Sequence of Lysine-specific demethylase 4A (Homo sapiens) (O75164 whole entry, looked up): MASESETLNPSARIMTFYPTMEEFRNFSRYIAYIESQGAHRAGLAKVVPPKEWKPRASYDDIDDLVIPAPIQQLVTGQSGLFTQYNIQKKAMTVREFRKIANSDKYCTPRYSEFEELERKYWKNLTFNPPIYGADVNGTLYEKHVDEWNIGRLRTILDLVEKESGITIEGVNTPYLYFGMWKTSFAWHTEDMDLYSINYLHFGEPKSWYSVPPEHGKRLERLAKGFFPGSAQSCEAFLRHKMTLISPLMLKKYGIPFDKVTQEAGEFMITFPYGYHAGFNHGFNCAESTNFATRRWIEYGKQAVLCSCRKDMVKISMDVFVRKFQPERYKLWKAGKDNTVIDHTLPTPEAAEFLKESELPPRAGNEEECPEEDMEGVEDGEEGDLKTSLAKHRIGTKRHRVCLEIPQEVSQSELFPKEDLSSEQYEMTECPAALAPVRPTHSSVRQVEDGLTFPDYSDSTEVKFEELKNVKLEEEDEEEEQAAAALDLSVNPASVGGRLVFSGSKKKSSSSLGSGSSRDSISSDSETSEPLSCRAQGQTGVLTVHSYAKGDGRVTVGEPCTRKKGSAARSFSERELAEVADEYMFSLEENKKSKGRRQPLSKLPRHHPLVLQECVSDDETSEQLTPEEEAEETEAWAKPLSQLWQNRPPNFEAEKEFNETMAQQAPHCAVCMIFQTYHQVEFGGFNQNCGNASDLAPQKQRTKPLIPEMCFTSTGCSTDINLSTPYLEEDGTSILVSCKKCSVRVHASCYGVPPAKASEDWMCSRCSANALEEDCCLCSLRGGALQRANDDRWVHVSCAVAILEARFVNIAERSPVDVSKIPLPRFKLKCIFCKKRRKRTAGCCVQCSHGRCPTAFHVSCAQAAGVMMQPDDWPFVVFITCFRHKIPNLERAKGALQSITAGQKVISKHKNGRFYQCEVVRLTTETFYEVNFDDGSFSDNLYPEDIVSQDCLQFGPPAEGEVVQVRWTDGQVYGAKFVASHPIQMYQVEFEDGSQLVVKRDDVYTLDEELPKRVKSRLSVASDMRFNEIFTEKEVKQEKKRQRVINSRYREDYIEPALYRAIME

outcome, inactive:
CCOC(=O)Cc1csc(NC(=O)COc2cccc(C)c2)n1
Cc1ccccc1-n1nc(C)c2cc(C(=O)N3CCN(S(=O)(=O)c4ccc(F)cc4)CC3)sc21
Cc1cccc(-c2noc(CCC(=O)NC3CCCC3)n2)c1
COc1ccc(CN2CCCCC2C)c(C)c1C (configuration not stated)
CC(C)CCN(C(=O)C1=COCCO1)c1c(N)n(Cc2ccccc2)c(=O)[nH]c1=O
Cn1c(=O)[nH]c(=O)c2c1nc(NCCCO)n2Cc1ccc(F)cc1
COC(=O)COc1ccc(Oc2cc(C)nc(SC)n2)nn1
Cc1ccc2c(c1)N(CC(=O)NCC1CCCO1)C(=O)C(C(C)C)O2 (configuration not stated)
C=CCn1c(N)c(-c2nc3ccccc3n2C)sc1=S
COc1ccc(C(=O)N2CCCC(c3nc(-c4ccc(OC)c(OC)c4)no3)C2)c(OC)c1 (configuration not stated)
O=C(NCCCN1CCOCC1)c1cccc(S(=O)(=O)N2CCc3ccccc3C2)c1
O=C(Nc1cc(S(=O)(=O)N2CCOCC2)ccc1N1CCCC1)c1ccc(F)cc1
O=C(COC(=O)c1cccc(S(=O)(=O)NCc2ccccc2)c1)Nc1ccccc1OC(F)F
c1coc(CSCc2cn3cccnc3n2)c1
COC(=O)[C@]1(C)N[C@H](CN(C)C(=O)Nc2ccc(F)cc2)[C@@H]2C(=O)N(C)C(=O)[C@@H]21
Cc1cccc(NC(=O)C2CCCN(S(=O)(=O)c3c(C)nn(C)c3C)C2)n1 (configuration not stated)
CN(C(=O)c1ccc(Cl)c([N+](=O)[O-])c1)C1(C)CCS(=O)(=O)C1 (configuration not stated)
O=C1NC(=S)N/C1=C/c1cc2c(cc1[N+](=O)[O-])OCO2
N#CC1(NC(=O)Cn2ncc(Cl)c(Cl)c2=O)CCCCC1
CCOC(=O)C1=C(C)N(C)C(C)=C(C(=O)OCC)C1c1cccnc1
COc1cccc(CNC(=O)c2cc3c(cc2Cl)N2CCCCCC2=NS3(=O)=O)c1
C#CCOCCOCCOCCNc1nc(N2CCN(C(=O)CCCCCCCCCCNC(=O)[C@H](CCCCN)n3cc(CCO)nn3)CC2)nc(N2CCN(C(=O)CCCCCCCCCCNC(=O)[C@H](CCCCN)n3cc(C[C@@H](C)CC)nn3)CC2)n1
C#CCOCCOCCOCCNc1nc(N2CCN(C(=O)CCCCCCCCCCNC(=O)[C@H]([C@@H](C)CC)n3cc(CCCCN=C(N)N)nn3)CC2)nc(N2CCN(C(=O)CCCCCCCCCCNC(=O)[C@H](CCCCN)n3cc(C)nn3)CC2)n1
O=C1C=C(NCc2ccc3c(c2)OCO3)CC(c2ccccc2)C1 (configuration not stated)
Cc1cc(C(F)(F)F)nn1C(=O)c1cccnc1Cl
O=C(NCCCNCCCNC(=O)c1ccc(/C=N/O)nc1)c1ccc(/C=N/O)nc1
COC(=O)CSC1=C(C#N)C(c2ccsc2)CC(=O)N1 (configuration not stated)
COc1ccc(N2C(=O)CSC23CCCCC3)cc1
Cc1cccnc1Nc1nc(-c2ccc(O)cc2)cs1
COc1ccc(/C=C(/C(=O)NCc2ccccc2)c2ccccc2)cc1
Cc1cccc(NC(=S)N2CCN(Cc3ccc4c(c3)OCO4)CC2)c1C
CC1(C)[N+]([O-])=C2C(=[N+]([O-])C1(C)C)c1ccccc1/C2=N\O
O=C1NCCN1CCNS(=O)(=O)c1ccccc1[N+](=O)[O-]
Cc1ccc(NC(=O)COC(=O)c2ccco2)cc1S(=O)(=O)N1CCOCC1
Cc1ccc(/C=N/NC(=O)c2ccc(C(=O)N/N=C/c3ccc(C)s3)o2)s1
CC(C)C[C@@H]1CN=C(N)N1C[C@@H]1CCCN1C[C@H](C)N1C[C@@H](Cc2ccccc2)N(CCc2ccc(Cl)c(Cl)c2)C1=N
Cc1ccc(S(=O)(=O)N2CCOCC2)cc1C(=O)NNC(=O)c1ccoc1C
COCCCNC(=O)CC1C[C@H](C(=O)N2CCOCC2)[C@@]2(C)c3[nH]c4ccccc4c3CCN2C1=O (some centres not stated)
Cc1noc(C)c1CCC(=O)N1CCCC(CCC(=O)NCc2ccccc2F)C1 (configuration not stated)
COCCn1c(N)c(C(=O)NCC2CCCO2)c2nc3ccccc3nc21 (configuration not stated)
Cn1c(=O)c2c(nc(NC3CCCCC3)n2Cc2ccccc2)n(C)c1=O
CC(=O)C[C@@H](O)CC(=O)[C@@H]1OC(=O)[C@@H](C)C/C=C\Cc2ccccc21
CCN1C(=O)C(CC(=O)Nc2ccc(OC)cc2)N(CCc2ccccc2F)C1=S (configuration not stated)
COC(=O)C1CC(O)CN1C(=O)NC1CCCCC1 (configuration not stated)
CCCCn1c(=O)[nH]c(=O)c2c1nc(-c1cc(Cl)c(OC)c(OC)c1)n2C
CNc1nc2c(c(=O)[nH]c(=O)n2C)n1CCCc1ccccc1
COc1ccc(/C=N/NS(=O)(=O)c2ccc(NC(C)=O)cc2)cc1
N/C(=N\S(=O)(=O)c1cc(C(F)(F)F)cc(C(F)(F)F)c1)c1ccccc1
C[C@@H]1CN([C@@H](C)CO)C(=O)c2cc(NC(=O)Nc3ccc4c(c3)OCO4)ccc2O[C@H]1CN(C)S(=O)(=O)c1ccc(F)cc1
COC(=O)c1ccc(CSc2nc3sc(C(=O)O)c(C)c3c(=O)[nH]2)cc1
CC1CCN(C(=S)NC(=O)c2cccc([N+](=O)[O-])c2)CC1
COc1ccccc1CNC(=O)COc1ccc(S(=O)(=O)N2CCOCC2)cc1C
O=C(CN1C(=O)c2ccccc2C1=O)NCC1COc2ccccc2O1 (configuration not stated)
O=C(NC1CC2CCC1C2)C1COc2ccccc2O1 (configuration not stated)
COc1ccccc1/C=C1\SC(=S)N(CCC(=O)NNC(=O)c2ccccc2OC)C1=O
CNC[C@@H]1Oc2c(NC(=O)Nc3ccccc3)cccc2C(=O)N([C@@H](C)CO)C[C@H]1C
N#Cc1cc(-c2ccccc2)nnc1Sc1ccccc1
COc1ccc(OCC(=O)N2CCC3(CC2)CC(=O)c2ccccc2O3)cc1
Cc1ccc(S(=O)(=O)N2[C@@H](c3ccc(Br)cc3)C(C(=O)O)=CC[C@H]2c2cccc(Cl)c2)cc1
CCc1ccc([C@@H]2CC=C(C(=O)O)[C@H](c3ccc(Br)cc3)N2S(=O)(=O)c2ccc(C)cc2)cc1
O=C(Nc1nnc(-c2cc(Cl)ccc2Cl)o1)c1ccco1
O=C(Oc1ccc(N2C(=O)CCC2=O)cc1)c1ccccc1
O=C(CC1C[C@H](C(=O)N2CCCCC2)[C@@]2(CCc3ccccc3)c3[nH]c4ccccc4c3CCN2C1=O)NCCC1=CCCCC1 (some centres not stated)
Cc1ccc(OCC(=O)Nc2ccccc2Sc2ccccc2)c([N+](=O)[O-])n1
O=c1oc(C2(O)CCCCC2)cc2ccccc12
COc1ccc(C(=O)O/N=C(\C)c2cnccn2)cc1
COc1ccc(NC(=O)N(C)C[C@H]2Oc3ccc(NC(=O)CCC(F)(F)F)cc3C(=O)N([C@H](C)CO)C[C@@H]2C)cc1
O=C(CSc1nc(-c2ccccc2)cc(=O)[nH]1)NCc1ccc2c(c1)OCO2
O=S(=O)(c1ccc2nc(Nc3ccccc3)ccc2c1)N1CCCCC1
N#Cc1cnn(CC2CCCCC2)c1N
CC(=O)C(Sc1nc(N2CCOCC2)nc(N2CCOCC2)n1)C(=O)Nc1ccccc1 (configuration not stated)
CCOC(=O)C1=C(c2ccccc2)NC(=O)NC1c1ccc(O)c(OCC)c1 (configuration not stated)
CCOC(=O)C1=C(C)NC(=O)NC1c1ccc(Br)s1 (configuration not stated)
Cc1cc(SCC(=O)c2ccccc2)n2nc(C)nc2n1
N=c1nc(-c2ccccc2)ccn1O
O=C(NCC1CCCO1)Nc1ccccc1 (configuration not stated)
CCOc1ccc(CN2CCN(Cc3nc(C(C)C)cs3)CC2CCO)cc1 (configuration not stated)
O=C(OCc1c(Cl)cccc1Cl)c1cnccn1
Cn1c(=O)c2[nH]c(N3CCN(c4cccc(O)c4)CC3)nc2n(C)c1=O
Cc1ccc(NN=Nc2nc3c([nH]2)c(=O)n(C)c(=O)n3C)cc1
C#CCOCCOCCOCCNc1nc(N2CCN(C(=O)C([C@@H](C)O)n3cc([C@@H](N)CCCCN)nn3)CC2)nc(N2CCN(C(=O)[C@H](CC(N)=O)n3cc([C@@H](N)C(C)C)nn3)CC2)n1 (some centres not stated)
COc1ccc(/C=N/N(C)c2cc(=O)n(C)c(=O)[nH]2)cc1OC
Nc1ccc(S(=O)(=O)NC2(C(F)(F)F)NC(=O)N(c3ccc(F)cc3)C2=O)cc1 (configuration not stated)
COc1ccc(N(Cc2cc3cccc(C)c3[nH]c2=O)S(C)(=O)=O)cc1
O=C(Nc1ccccc1)N(CCc1nc2ccccc2[nH]1)C1CCCC1
COc1ccc(NC(=O)NCCCCc2ccccc2)c(OC)c1
O=C(Cn1cnc2c(OCc3ccccc3)ncnc21)NCCCc1ccccc1
Cc1cc(NC(=O)CCC(=O)N(c2ccccc2)C2(C(=O)NC3CCCCC3)CCCC2)no1
Cc1cnc(NC(=O)c2ccc(-c3nc4ccccc4s3)o2)s1
Cn1c(/N=C/c2cc(Cl)ccc2O)nc2ccccc21
O=C(COC(=O)C1(c2ccc(Cl)cc2)CCCC1)NC1CCS(=O)(=O)C1 (configuration not stated)
O=C(CSc1nnc(CNC(=O)c2c(F)cccc2Cl)o1)Nc1ccc2c(c1)OCCO2
COc1ccc(-c2nn3c(-c4ccco4)nnc3s2)cc1OC
CC(C)(C)n1nc2c(c1NC(=O)c1ccc(Br)o1)CS(=O)C2 (configuration not stated)
O=C(Nc1ccc(-c2nc3ncccc3o2)cc1)c1ccc(Br)o1
CCn1c(CCn2ccnc2C)n[nH]c1=S
COC(=O)c1cc(S(=O)(=O)N2CCN(c3ccc(F)cc3)CC2)c[nH]1
